In PubChem BioAssay (NCATS) one finds Potency and activity change, negative = inhibition data, which are given here for 22 compounds.

In test [1] the target is Calcium and integrin-binding protein 1 (Homo sapiens) (UniProt Q99828). Description: Primary qHTS for Identification of Calcium Integrin Binding Protein 1 (CIB1) Competitor (AID 1508620).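 Also: GST tagged CIB1 binding a fluorescein labelled alphaIIb integrin peptide tracer; top concentration of the series differs between compounds.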 A digest of the protocol: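 Fluorescence polarization competition: CIB1-GST (1 uM final) preincubated with compound 15 min at room temperature, then FITC-labeled alphaIIb peptide (100 nM final) added for another 15 min. Polarization read at Ex 480/Em 540.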
In general terms: In qHTS, concentration-response curves come from the screen itself.

Test [2] can be described thus: Primary qHTS for inhibitors of nuclear receptor binding SET domain protein 2 (NSD2) in an isogenic RCH-ACV NSD2 p.E1099K mutant (9B) (AID 1645876). Also: nearly all actives have a fitted effect of over 70% in size. Also: potency is read from the fitted curve at half-maximal effect.
Test [3] in a line: Primary qHTS for inhibitors of nuclear receptor binding SET domain protein 2 (NSD2) in an RCH-ACV wild type WT cells (2C) (AID 1645877). Also: nearly all actives have a fitted effect of over 70% in size. Also: potency is read from the fitted curve at half-maximal effect.

Results filed as inconclusive are left out. Entries that show only a call come without a potency. Values without a mark were called inactive. Activity calls are given as the source filed them. Calls follow the shape of the dose curve; as a rule, active = well fitted curve in the direction sought with a large enough effect; inconclusive = small, poorly fitted or top-dose-only effect, or another doubt; inactive = no such curve, though single readings can be large; an effect the other way counts as inactive or inconclusive.

Sequence of Calcium and integrin-binding protein 1 (Homo sapiens) (Q99828 whole entry, looked up): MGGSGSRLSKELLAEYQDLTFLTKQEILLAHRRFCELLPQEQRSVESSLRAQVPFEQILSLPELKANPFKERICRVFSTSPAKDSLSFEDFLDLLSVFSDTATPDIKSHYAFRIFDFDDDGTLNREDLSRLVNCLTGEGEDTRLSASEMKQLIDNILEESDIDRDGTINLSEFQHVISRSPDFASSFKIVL

For `CC(C)C[C@@H]1NC(=O)[C@@H](Cc2ccccc2)NC(=O)C(CCCCCC(=O)C2CO2)NC(=O)[C@@H]2CCCCN2C1=O` (stereo partly specified), the Potency entry in test [1] was “inactive”. The Potency in test [2] was 0.0709 µM (active); in test [3], 0.0252 µM (active).
On the same counts, the results for `COc1ccc(C2=NC(c3ccc(Cl)cc3)C(c3ccc(Cl)cc3)N2C(=O)N2CCNC(=O)C2)c(OC(C)C)c1` (stereo unspecified) are “inactive”, 5.78 µM (active) and 2.58 µM (active).
Consider `Cc1cc(-c2ncc(-c3cccnc3)cc2/C=C/c2ccccc2)cnc1-c1cccnc1`, for which the Potency entry in test [1], in test [2] and in test [3] was “inactive” in each case.
With `COc1cc(/C=C2\CCCN([C@@H](C)c3ccc(F)cc3)C2=O)ccc1-n1cnc(C)c1`, the Potency result in test [1] was “inactive”. Moreover, the results for the Potency in test [2] and in test [3] were 11.5 µM (active) and 12.9 µM (active), respectively.
For `C/C=C(\C)C(=O)OC1C[C@@]2(COC(C)=O)O[C@H]2/C=C\[C@@]2(C)O[C@@H]2[C@H]2OC(=O)C(COC(C)=O)=C12` (stereo partly specified) the same measures were “inactive”, 8.93 µM (active) and 5.63 µM (active).
On the same counts, the results for `C=C(C)C(=O)OC1CC(CO)CCC/C(CO)=C/C2OC(=O)C(=C)C21` (stereo unspecified) are “inactive”, 2.53 µM (active) and 2.01 µM (active).
For `CC(C)CC(=O)c1c(O)cc2c(c1O)C(CC(C)C)C1=C(O2)C(C)(C)C(=O)C(C)(C)C1=O` (stereo unspecified) the same measures were “inactive”, 10 µM (active) and 7.96 µM (active).
Regarding `Cc1c(F)ccc(C(=O)Nc2cc([N+](=O)[O-])ccc2N2CCN(C)CC2)c1Cl`, the Potency entry in test [1], in test [2] and in test [3] was “inactive” each time.
Consider `CCCCCCCCC(=O)N[C@H](CN1CCCC1)[C@H](O)c1ccc2c(c1)OCCO2`, for which the Potency result in test [1] was “inactive”. Further, the Potency in test [2] is 23 µM (active); in test [3], 18.3 µM (active).
For `OC[C@H]1O[C@@H](OC/C=C/c2ccc(O)cc2)[C@H](O)[C@@H](O)[C@@H]1O` the same measures were “inactive”, “inactive” and “inactive”.
As to `COCC(c1ccc(C(F)(F)F)cc1)N1CCN(C2(C)CCN(C(=O)c3c(C)ncnc3C)CC2)CC1C` (stereo unspecified), the Potency entry in test [1], in test [2] and in test [3] was “inactive” each time.
For the compound `CCN(Cc1cc(Nc2nc(C)cn3c(-c4cn[nH]c4)cnc23)sn1)C(C)(C)CO`, the Potency entry in test [1] is “inactive”. Besides, the values for the Potency in test [2] and in test [3] were 0.0092 µM (active) and 0.0082 µM (active), respectively.
On to `COC1CC(O[C@H]2CC[C@]3(C)C4CC[C@@]5(C)C(=O)[C@]4(CC[C@@H]3C2)CC[C@@H]5C2=CC(=O)OC2)OC(C)C1OC1OC(COC2OC(CO)C(O)C(O)C2O)C(O)C(O)C1O` (stereo partly specified), for which, in test [1], the Potency result is “inactive”. For the same compound, the results for the Potency in test [2] and in test [3] were 1.54 µM (active) and 2.75 µM (active), respectively.
For `C=C[C@@]1(C)CCC2C(=CCC3[C@]2(C)CCC[C@@]3(C)C(=O)O)C1` (stereo partly specified) the same measures were “inactive”, “inactive” and “inactive”.
For `Cc1ccc(-c2ncccn2)c(C(=O)N2C[C@H](COc3ccc(F)cn3)CC[C@H]2C)c1` the same measures were “inactive”, “inactive” and “inactive”.
On the same counts, the results for `C=C1CCC2C(C)(C(=O)O)CCCC2(C)C1CCC1=CCOC1=O` (stereo unspecified) are “inactive”, “inactive” and “inactive”.
As for `CN[C@@H]1[C@H](O[C@H]2[C@H](O[C@@H]3[C@@H](O)[C@H](O)[C@@H](N=C(N)N)[C@H](O)[C@H]3N=C(N)N)O[C@@H](C)[C@]2(O)CO)O[C@@H](CO)[C@H](O)[C@H]1O`, the Potency result in test [1], in test [2] and in test [3] was “inactive” throughout.
`CN1CCc2cc3c(cc2C(=O)Cc2cc4c(cc2C1)OCO4)OCO3`: the Potency result in test [1], in test [2] and in test [3] was “inactive” each time.
`CC[C@@H](C)[C@@H]1OC2(C=C[C@H]1C)C[C@@H]1C[C@H](C/C=C(\C)[C@H](O[C@H]3C[C@H](OC)[C@H](O[C@H]4C[C@H](OC)[C@H](NC(C)=O)[C@H](C)O4)[C@H](C)O3)[C@H](C)/C=C/C=C3\CO[C@H]4[C@H](O)C(C)=C[C@@H](C(=O)O1)[C@@]34O)O2` (stereo partly specified): the Potency entry in test [1] is “inactive”. For the same compound, the Potency in test [2] was 8.01 µM (active); in test [3] it was 5.05 µM (active).
For `C/C(=C/CO)CCC1C(C)CCC2C(C)(C)CCCC12C` (stereo unspecified) the same measures were “inactive”, “inactive” and “inactive”.
On the same counts, the results for `COC(=O)C1=COC(O[C@@H]2O[C@H](CO[C@@H]3O[C@H](COC(=O)/C=C\c4ccc(O)cc4)[C@@H](O)[C@H](O)[C@H]3O)[C@@H](O)[C@H](O)[C@H]2O)C2C(CO)=CCC12` (stereo partly specified) are “inactive”, “inactive” and “inactive”.
As to `C/C=C(/C)C(=O)O[C@H]1[C@H](OC(=O)/C(C)=C\C)[C@@]23C(CC1(C)C)[C@]1(CCC4[C@@]5(C)CC[C@H](O[C@@H]6O[C@H](C(=O)O)[C@@H](O)[C@H](O[C@@H]7O[C@H](CO)[C@H](O)[C@H](O)[C@H]7O[C@@H]7O[C@@H](C)[C@H](O)[C@@H](O)[C@H]7O[C@@H]7OC[C@@H](O)[C@H](O)[C@H]7O)[C@H]6O[C@@H]6O[C@H](CO)[C@H](O)[C@H](O)[C@H]6O)C(C)(C)C5CC[C@@]4(C)[C@]1(C)C[C@H]2O)O[C@H]3O` (stereo partly specified), the activity change, negative = inhibition in test [1] was -2.7% [at 12.4 µM]. The Potency in test [2] was 1.22 µM (active); in test [3], 2.18 µM (active).
